Source: PubChem BioAssay
Compounds with a hit are over-represented: about 2.1% of the library has one in this group of screens.
HIV Env fusion – blocks HIV Env-driven cell-cell fusion. HeLa-JRFL Env/CEM21 cell fusion, luciferase. inhibition, % at 12.3 µM. 360,000 tested, 1.1% active;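 active means mean replicate inhibition score of at least 50 and every replicate individually at or above 50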;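 further: 0% = plate neutral controls and 100% = maraviroc near 300 nM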
PGC1a acetyl inh – PGC1a acetylation modulation, inhibitor mode. inhibition, % at 15.6 µM. AID 651687. U2OS PGC1a acetylation, AlphaScreen anti-acetyl-lysine; with virally co-expressed GCN5 acetyltransferase. 350,000 tested, 0.17% active;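 active means every replicate shows inhibition of at least 40%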;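 further: 0% = neutral control wells and 100% = positive control wells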
MLL AF4-AF9 inh – blocks AF4 peptide binding to human AF9. P42568. AlphaScreen, biotin-AF4 peptide binding to FLAG-AF9. inhibition, % at 10 µM. 350,000 tested, 0.47% active. AID 651704;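 active means every replicate reaching a set inhibition limit, whatever the replicate mean, cut at about 25% in these data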;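 further: 0% = plate neutral control median and 100% = total signal loss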
NSD2 HMT inh – NSD2 (human) methyltransferase inhibition; O96028; NSD2 peptide methylation, AlphaScreen, 120 min; inhibition, % at 12.5 µM; 310,000 tested, 0.54% active; in the data active means inhibition above about 50%
Target sequence (O96028 whole entry, looked up): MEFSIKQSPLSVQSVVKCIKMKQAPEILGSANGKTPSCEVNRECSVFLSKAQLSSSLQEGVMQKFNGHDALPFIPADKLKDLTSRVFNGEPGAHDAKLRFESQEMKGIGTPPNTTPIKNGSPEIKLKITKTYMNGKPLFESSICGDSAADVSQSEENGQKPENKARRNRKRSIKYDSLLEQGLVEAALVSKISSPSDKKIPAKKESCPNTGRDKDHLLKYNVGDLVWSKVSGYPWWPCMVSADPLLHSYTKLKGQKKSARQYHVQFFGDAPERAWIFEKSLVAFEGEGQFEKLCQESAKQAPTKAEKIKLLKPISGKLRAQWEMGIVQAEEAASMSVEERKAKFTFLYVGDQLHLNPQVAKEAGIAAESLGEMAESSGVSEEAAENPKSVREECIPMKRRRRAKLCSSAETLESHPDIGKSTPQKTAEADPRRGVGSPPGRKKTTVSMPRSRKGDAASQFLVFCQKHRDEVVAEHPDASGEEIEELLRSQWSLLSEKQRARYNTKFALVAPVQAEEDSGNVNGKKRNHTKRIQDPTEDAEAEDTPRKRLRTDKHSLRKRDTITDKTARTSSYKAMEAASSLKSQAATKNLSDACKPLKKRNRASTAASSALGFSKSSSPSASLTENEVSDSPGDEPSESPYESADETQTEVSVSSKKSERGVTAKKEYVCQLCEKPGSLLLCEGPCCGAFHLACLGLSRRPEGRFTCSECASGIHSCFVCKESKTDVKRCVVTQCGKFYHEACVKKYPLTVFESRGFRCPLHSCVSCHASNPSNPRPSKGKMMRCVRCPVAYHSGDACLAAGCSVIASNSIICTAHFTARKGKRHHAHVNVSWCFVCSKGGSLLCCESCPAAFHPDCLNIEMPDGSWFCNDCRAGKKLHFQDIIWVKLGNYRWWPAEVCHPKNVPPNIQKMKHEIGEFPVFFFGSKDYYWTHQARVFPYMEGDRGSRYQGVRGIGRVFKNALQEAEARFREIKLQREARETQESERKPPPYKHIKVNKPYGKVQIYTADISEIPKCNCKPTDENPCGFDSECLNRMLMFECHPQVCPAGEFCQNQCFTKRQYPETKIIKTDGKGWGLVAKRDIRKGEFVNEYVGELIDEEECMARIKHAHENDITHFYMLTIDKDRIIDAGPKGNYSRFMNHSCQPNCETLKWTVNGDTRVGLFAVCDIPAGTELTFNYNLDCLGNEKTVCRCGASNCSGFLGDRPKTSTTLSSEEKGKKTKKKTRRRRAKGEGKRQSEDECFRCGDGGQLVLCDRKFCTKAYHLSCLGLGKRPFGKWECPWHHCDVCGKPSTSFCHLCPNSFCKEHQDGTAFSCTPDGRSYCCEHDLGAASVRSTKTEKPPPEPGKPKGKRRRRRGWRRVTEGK
GSIS activator – GLuc luminescence reporter in INS-1E cells, primary screen for activators of glucose-dependent secretion of insulin. INS-1E GLuc reporter insulin secretion, 2-3 h. activation, % at 16.6 µM. AID 743287. 370,000 tested, 0.61% active;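 active means lowest replicate activation of at least 40%, so every replicate reaches that level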;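 further: 0% = median of neutral control wells and 100% = median of IBMX positive control wells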
* = called active by the depositor; nt = not tested or not shown; + = active, no number; ! = repeats disagree; [ ] = dose if it differs, or a comment.

SMILES	HIV Env fusion	PGC1a acetyl inh	MLL AF4-AF9 inh	NSD2 HMT inh	GSIS activator
O=C(Nc1cccc(C(F)(F)F)c1)c1csc([C@@H]2O[C@H](CO)[C@@H](O)[C@H]2O)n1	15	-4	-5	-1	80*
COc1cccc(Cn2c(-c3nonc3N)nc3ccccc32)c1	nt	-7	nt	-2	nt
CC1=C/C(=N\OS(=O)(=O)c2ccccc2)C(C)=CC1=O	nt	60*	nt	-4	250
COc1ccc(-c2ccc3c(c2)[C@H]2[C@H](CCN2C(=O)NC2CCCC2)[C@H](CO)N3C)cc1	nt	-8	26*	nt	-14
COc1ccc(S(=O)(=O)Nc2ccc3c(c2)OCO3)cc1C(=O)O	-27	5	nt	nt	25
C#CCOCCOCCOCCNc1nc(N2CCN(C(=O)[C@H](CC(N)=O)n3cc([C@@H](N)CC(N)=O)nn3)CC2)nc(N2CCN(C(=O)[C@H](CC(N)=O)n3cc([C@@H](N)CC(N)=O)nn3)CC2)n1	7	2	nt	nt	-8
O=C(C[C@@H]1C=C[C@@H](NC(=O)CC2CC2)[C@H](CO)O1)NCc1ccc(Cl)cc1	55*[16.7 µM]	4	-8	nt	10
COc1ccc(CN(C)C[C@@H]2OCCCC[C@H](C)Oc3ccc(NC(=O)Nc4ccc(C(F)(F)F)cc4)cc3C(=O)N([C@@H](C)CO)C[C@@H]2C)cc1	76*[16.7 µM]	1	8	nt	24
c1ccc(Cc2nnc(-c3ccccc3)o2)cc1	-74	nt	nt	1	29
C[C@@H]1CCCCO[C@@H](CN(C)C(=O)Nc2cccc3ccccc23)[C@@H](C)CN([C@H](C)CO)C(=O)c2cc(NC(=O)C3CCCCC3)ccc2O1	-11[16.7 µM]	-5	0	nt	-6
CCC(=O)Nc1sc(Cc2ccc3c(c2)OCO3)c(C)c1C(N)=O	4	0	-5	0	67*
OCCCN=c1cc(-c2ccccc2)oc2ccc(Cl)cc12	nt	-59	nt	3	nt
CCOc1ccc(/C=C2\SC(=S)N(NS(=O)(=O)c3ccccc3)C2=O)cc1OC	0	10	1	nt	62*
COCCNC(=S)N(C)[C@H]1C[C@H]2c3[nH]c4cccc(-c5ccccc5)c4c3CCN2C(=O)[C@H]1[C@H](C)O	59*	nt	nt	nt	-18
CCC(=O)Nc1ccc(C(=O)N/N=C/c2cccnc2)cc1	-78	-10	nt	-3	44*
O=C(O)CC1S/C(=N\N=C2CCCCCCC2)N(c2ccccc2)C1=O (stereo not given)	-3	-15	-2	5	-7
Cc1ccc(-n2[nH]c(C)c(/C=N/Nc3ccc([N+](=O)[O-])cc3[N+](=O)[O-])c2=O)cc1C	39	nt	nt	62*	-22
Cc1ccccc1-c1ccc([C@@H]2[C@@H](CO)N3CCCCN(C(=O)NC4CCCC4)C[C@H]23)cc1	nt	7	0	nt	-22
Cc1nn2c(nc(N3CCOCC3)c3ccccc32)c1C=C(C#N)C#N	nt	14	16	-3	41*
CN(C)CC/C=C1/c2ccccc2Sc2ccc(Cl)cc21	-10	-1	27*!	25	1
CCOC(=O)C1CCCN(S(=O)(=O)c2ccc(-c3cc(C)no3)s2)C1 (stereo not given)	4	-17	3	-5	-20
C[C@H]1CN([C@@H](C)CO)C(=O)c2cc(NC(=O)Cc3ccccc3)ccc2O[C@H]1CN(C)S(C)(=O)=O	-11[16.7 µM]	6	-3	nt	24
O=C(NCc1cccs1)c1cccc2c(-c3cccnc3)coc12	-12	3	-3	nt	36
CCN(C(=O)CN1CCN(c2ccccc2O)CC1)c1c(N)n(Cc2ccccc2)c(=O)[nH]c1=O	nt	50*	nt	4	nt
O=C(Nc1ccc(CN2CCS(=O)(=O)CC2)cc1)c1ccc(C(F)(F)F)cc1	76*	-13	1	-6	nt
SMILES	HIV Env fusion	PGC1a acetyl inh	MLL AF4-AF9 inh	NSD2 HMT inh	GSIS activator
O=C(Cc1ccsc1)NNC(=O)c1ccccc1Cl	5	nt	-1	2	42*
Cc1cccc(C(C)C)c1NC(=O)c1ccc(CN(c2ccccc2)S(=O)(=O)c2ccccc2)cc1	60*	5	nt	-2	-22
CCCN(CC(=O)Nc1ccccc1OC)C(=O)c1cccc(S(=O)(=O)NCc2ccccc2)c1	90*	nt	5	-2	-38
c1ccc(Cn2nnc3c(N4CCCCCC4)ncnc32)cc1	19	10	-3	nt	nt
O=C(NC(=S)Nc1cccc2[nH]ncc12)c1ccccc1	4	17	-2	-3	159*
C[C@H]1CCCCO[C@@H](CN(C)Cc2ccc3c(c2)OCO3)[C@@H](C)CN([C@@H](C)CO)C(=O)c2cc(NC(=O)Nc3ccccc3)ccc2O1	60*[16.7 µM]	-16	8	nt	-29
C#CCN(C[C@@H]1[C@@H](OC(=O)NCc2ccco2)[C@@H](OC(=O)NCc2ccco2)Cn2c(=O)ccc(=O)n21)S(=O)(=O)c1ccc(C)cc1	29	-23	-1	nt	-17
O=C1N(c2ccccc2)c2ccccc2[C@]12C[C@H](O)CO2	-6	nt	0	nt	55*
COc1ccc(S(=O)(=O)Nc2ccc3c(c2)C(=O)N([C@H](C)CO)C[C@@H](C)[C@H](CN(C)C(=O)Nc2ccc(C(F)(F)F)cc2)OCCCC[C@H](C)O3)cc1	35[16.7 µM]	8	4	nt	6
COc1cccc(C(=O)COc2ccc3c(C)c(Cc4ccccc4)c(=O)oc3c2C)c1	nt	nt	nt	0	nt
COc1cccc(-n2cc3c(=O)n(C)c(=O)n(C)c3c2)c1	nt	-12	nt	2	nt
c1cc(Nc2cccc3nccnc23)c2nccnc2c1	-36	-4	26*	nt	-12
O=S(=O)(c1ccccc1Cl)N1CCCC1c1nc(-c2ccc(Cl)cc2)no1 (stereo not given)	82*	-5	nt	-1	nt
COc1ccc(-c2csc(NC(=O)c3ccccc3F)n2)cc1	-7	9	-7	0	6
COc1ccc(C(CC(=O)Nc2ncccc2C)N2Cc3ccccc3C2=O)cc1 (stereo not given)	-2	-13	0	-2	17
COCCN1CCN(Cc2nc(C3(c4ccc(C)cc4)CCCC3)no2)CC1	-1	nt	1	-2	-14
Oc1ccc2ccccc2c1C=NC12CN3CCN(CN(C3)C1)C2	nt	12	nt	113*	nt
N#Cc1c(N)nc(SCc2ccccn2)c(C#N)c1-c1cccs1	56*	10	nt	-5	-16
C[C@H](C(=O)N(C)C[C@@H]1OCc2ccccc2-c2c(n(C)c3ccccc23)C(=O)N([C@@H](C)CO)C[C@H]1C)c1ccccc1	67*[16.7 µM]	-30	6	nt	-26
CO[C@H](CN(C)S(=O)(=O)c1ccc(Cl)cc1)[C@@H](C)CN([C@@H](C)CO)S(=O)(=O)c1cccc(Cl)c1	77*[16.7 µM]	-30	-1	nt	-30
CCCCS(=O)(=O)/C=C\C=C/S(=O)(=O)CCCC	nt	97*	nt	nt	nt
CCCN(C)C[C@H]1Oc2ncc(C#CCC(C)C)cc2C(=O)N([C@@H](C)CO)C[C@@H]1C	-4[16.7 µM]	-6	5	nt	-11
C/C=C/c1ccc(C2[C@@H]3CN(S(=O)(=O)c4ccccc4)C[C@H]2N3)cc1 (stereo not given in full)	nt	-20	-2	nt	10
FC(F)(F)c1cc(CCN2CCNC[C@H]2Cc2cccc3ccccc23)cc(C(F)(F)F)c1	11	nt	4	nt	+
COc1ccc(/C=N/N2C(C)CCCC2C)cc1O (stereo not given)	5	9	1	-2	1
